Inconclusive results are not listed. Activity calls are given as the source filed them. Calls come from the whole dose curve; as a rule, active = well fitted cell-killing curve with a large enough effect; inconclusive = small, poorly fitted or top-dose-only effect, or effect the other way; inactive = flat fitted curve, though single readings scatter.
Experiments:
Experiment in all cases: Primary qHTS to identify gynecologic anti-cancer compounds using libraries of approved drugs and bioactive compounds (AID 1345084); note: nearly all actives have a fitted effect of over 55% in size
C33A = conditions: Gynecologic cancer cell panel viability, ATPlite luminescence, 48 h; series mostly up to 57.5 µM
Summary of the method: (§1)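 Cell viability after 48 h drug treatment, ATPlite luminescence readout; five doses.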

CAOV3 = conditions: Gynecologic cancer cell panel viability, ATPlite luminescence, 48 h; series mostly up to 57.5 µM
Summary of the method: as §1

CASKI = conditions: Gynecologic cancer cell panel viability, ATPlite luminescence, 48 h; series mostly up to 57.5 µM
Summary of the method: as §1

Es-2 = conditions: Gynecologic cancer cell panel viability, ATPlite luminescence, 48 h; series mostly up to 57.5 µM
Summary of the method: as §1

HeLa = conditions: Gynecologic cancer cell panel viability, ATPlite luminescence, 48 h; series mostly up to 57.5 µM
Summary of the method: as §1

Hek293T = conditions: Gynecologic cancer cell panel viability, ATPlite luminescence, 48 h, control line for the selectivity index; series mostly up to 57.5 µM
Summary of the method: as §1

JEG-3 = conditions: Gynecologic cancer cell panel viability, ATPlite luminescence, 48 h; series mostly up to 57.5 µM
Summary of the method: as §1

OV90 = conditions: Gynecologic cancer cell panel viability, ATPlite luminescence, 48 h; series mostly up to 57.5 µM
Summary of the method: as §1

PA-1 = conditions: Gynecologic cancer cell panel viability, ATPlite luminescence, 48 h; series mostly up to 57.5 µM
Summary of the method: as §1

SKOV3 = conditions: Gynecologic cancer cell panel viability, ATPlite luminescence, 48 h; series mostly up to 57.5 µM
Summary of the method: as §1

Tov-21-G = conditions: Gynecologic cancer cell panel viability, ATPlite luminescence, 48 h; series mostly up to 57.5 µM
Summary of the method: as §1

Tov112D = conditions: Gynecologic cancer cell panel viability, ATPlite luminescence, 48 h; series mostly up to 57.5 µM
Summary of the method: as §1
% is set by controls: 0 for no effect and ±100 for the full control effect.

COc1cc(/C=C/C(=O)O[C@H]2[C@@H]3C=CO[C@@H](O[C@@H]4O[C@H](CO)[C@@H](O)[C@H](O)[C@H]4O)[C@@H]3[C@@]3(CO)O[C@@H]23)ccc1O
inactive: Potency (C33A) | Potency (CAOV3) | outcome (CASKI) | Potency (Es-2) | Potency (HeLa) | Potency (Hek293T) | Potency (JEG-3) | Potency (OV90) | Potency (PA-1) | Potency (SKOV3) | Potency (Tov-21-G) | Potency (Tov112D)

CC(=O)OC1C(CO)OC(O[C@H]2[C@H](OC(=O)[C@]34CCC(C)(C)C[C@H]3C3=CCC5[C@@]6(C)CC[C@H](O[C@@H]7O[C@H](C(=O)O)[C@@H](O)[C@H](O[C@@H]8OC[C@@H](O)[C@H](O)[C@H]8O)[C@H]7O[C@@H]7O[C@H](CO)[C@H](O)[C@H](O)[C@H]7O)[C@@](C)(C=O)C6CC[C@@]5(C)[C@]3(C)C[C@H]4O)O[C@H](C)[C@H](OC3OC(C)C(OC4OCC(O)C(O)C4O)C(O)C3O)[C@@H]2O)C(O)C1O (stereo not given in full)
inactive: activity change, negative = cytotoxicity (C33A) 12.2% [at 6.55 µM] | activity change, negative = cytotoxicity (CAOV3) -15% [at 6.55 µM] | activity change, negative = cytotoxicity (CASKI) 7.74% [at 6.55 µM] | activity change, negative = cytotoxicity (Es-2) -0.286% [at 6.55 µM] | activity change, negative = cytotoxicity (HeLa) -1.51% [at 6.55 µM] | activity change, negative = cytotoxicity (Hek293T) 1.03% [at 6.55 µM] | activity change, negative = cytotoxicity (JEG-3) 3.7% [at 6.55 µM] | activity change, negative = cytotoxicity (OV90) -0.616% [at 6.55 µM] | activity change, negative = cytotoxicity (PA-1) 13.7% [at 6.55 µM] | activity change, negative = cytotoxicity (SKOV3) 33.2% [at 6.55 µM] | activity change, negative = cytotoxicity (Tov-21-G) 2.01% [at 6.55 µM] | activity change, negative = cytotoxicity (Tov112D) 5.09% [at 6.55 µM]

CCC(C)C(=O)O[C@H]1[C@@H](O[C@H]2O[C@H](CO)[C@@H](O)[C@H](O)[C@H]2O)O[C@H](CO)[C@@H](O)[C@@H]1O (stereo not given in full)
inactive: Potency (C33A) | Potency (CAOV3) | outcome (CASKI) | Potency (Es-2) | Potency (HeLa) | Potency (Hek293T) | Potency (JEG-3) | Potency (OV90) | Potency (PA-1) | Potency (SKOV3) | Potency (Tov-21-G) | Potency (Tov112D)

CCCNCCOc1ccc(NC(=O)c2c[nH]c3c2C(=O)CCC3)cc1F
inactive: Potency (C33A) | Potency (CAOV3) | outcome (CASKI) | Potency (Es-2) | Potency (HeLa) | Potency (Hek293T) | Potency (JEG-3) | Potency (OV90) | Potency (PA-1) | Potency (SKOV3) | Potency (Tov-21-G) | Potency (Tov112D)

C=CC(C)(CC/C=C(\C)C(=O)OC[C@H]1O[C@@H](OC(C)(C=C)CC/C=C(\C)C(=O)O[C@H]2[C@H](O)[C@@H](O)[C@H](OC(C)(C=C)CC/C=C(\C)C(=O)O)O[C@@H]2CO)[C@H](O)[C@@H](O)[C@@H]1O)O[C@@H]1O[C@H](CO)[C@@H](O)[C@H](O)[C@H]1O (stereo not given in full)
inactive: activity change, negative = cytotoxicity (C33A) -1.99% [at 11.6 µM] | activity change, negative = cytotoxicity (CAOV3) -17.5% [at 11.6 µM] | activity change, negative = cytotoxicity (CASKI) -16.7% [at 11.6 µM] | activity change, negative = cytotoxicity (Es-2) -6.19% [at 11.6 µM] | activity change, negative = cytotoxicity (HeLa) 2.2% [at 11.6 µM] | activity change, negative = cytotoxicity (Hek293T) -1.07% [at 11.6 µM] | activity change, negative = cytotoxicity (JEG-3) -1.18% [at 11.6 µM] | activity change, negative = cytotoxicity (OV90) 2.45% [at 11.6 µM] | activity change, negative = cytotoxicity (PA-1) 1.36% [at 11.6 µM] | activity change, negative = cytotoxicity (SKOV3) 0.327% [at 11.6 µM] | activity change, negative = cytotoxicity (Tov-21-G) -2.47% [at 11.6 µM] | activity change, negative = cytotoxicity (Tov112D) 8.98% [at 11.6 µM]

O=C(N[C@H](Cc1ccccc1)C(=O)O)c1sc2cc(F)ccc2c1Cl
inactive: Potency (C33A) | Potency (CAOV3) | outcome (CASKI) | Potency (Es-2) | Potency (HeLa) | Potency (Hek293T) | Potency (JEG-3) | Potency (OV90) | Potency (PA-1) | Potency (SKOV3) | Potency (Tov-21-G) | Potency (Tov112D)

Cc1oc(S(=O)(=O)N2CCCCC2)cc1NC(=O)Nc1ccccc1
inactive: Potency (C33A) | Potency (CAOV3) | outcome (CASKI) | Potency (Es-2) | Potency (HeLa) | Potency (Hek293T) | Potency (JEG-3) | Potency (OV90) | Potency (PA-1) | Potency (SKOV3) | Potency (Tov-21-G) | Potency (Tov112D)

C=CC(C)(O)CC/C=C(\C)C(=O)O[C@@H]1[C@@H](O)[C@H](OC(C)(C=C)CC/C=C(\C)C(=O)O[C@@H]2O[C@H](CO)[C@@H](O)[C@H](O)[C@H]2O)O[C@H](CO)[C@H]1OC(=O)/C(C)=C/CCC(C)(O)C=C (stereo not given in full)
inactive: activity change, negative = cytotoxicity (C33A) 1.06% [at 11.6 µM] | activity change, negative = cytotoxicity (CAOV3) -0.925% [at 11.6 µM] | activity change, negative = cytotoxicity (CASKI) -1.1% [at 11.6 µM] | activity change, negative = cytotoxicity (Es-2) 0.394% [at 11.6 µM] | activity change, negative = cytotoxicity (HeLa) -4.07% [at 11.6 µM] | activity change, negative = cytotoxicity (Hek293T) 7.88% [at 11.6 µM] | activity change, negative = cytotoxicity (JEG-3) -0.355% [at 11.6 µM] | activity change, negative = cytotoxicity (OV90) -1.43% [at 11.6 µM] | activity change, negative = cytotoxicity (PA-1) 3.07% [at 11.6 µM] | activity change, negative = cytotoxicity (SKOV3) -0.696% [at 11.6 µM] | activity change, negative = cytotoxicity (Tov-21-G) 0.188% [at 11.6 µM] | activity change, negative = cytotoxicity (Tov112D) -0.614% [at 11.6 µM]

NC(N)=NCCC[C@H](NC(=O)c1sccc1NS(=O)(=O)c1cccc2nsnc12)C(=O)O
inactive: Potency (C33A) | Potency (CAOV3) | outcome (CASKI) | Potency (Es-2) | Potency (HeLa) | Potency (Hek293T) | Potency (JEG-3) | Potency (OV90) | Potency (PA-1) | Potency (SKOV3) | Potency (Tov-21-G) | Potency (Tov112D)

CCCC(=O)Nc1cccc(NC(=O)c2ccccc2Br)c1
inactive: Potency (C33A) | Potency (CAOV3) | outcome (CASKI) | Potency (Es-2) | Potency (HeLa) | Potency (Hek293T) | Potency (JEG-3) | Potency (OV90) | Potency (PA-1) | Potency (SKOV3) | Potency (Tov-21-G) | Potency (Tov112D)

From PubChem BioAssay (NCATS)
